# PubChem BioAssay (NCI)
# This is part of a sample that, as a whole, favours compounds with a hit. Of some 79,000 tested, about 15% had one in any assay. Values without a mark were called inactive. The source made the active and inactive calls. Rule as the data show it: active = growth inhibition above about 70%; inactive = the rest.
# Legend:
# [1] = NCI Yeast Anticancer Drug Screen. Data for the rad50 strain (AID 155);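 also: 0% = growth of vehicle-only cultures of the same strain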; conditions: S. cerevisiae rad50 strain growth inhibition; at 50.0 µM; active compounds read high
# How it was run: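 Yeast carrying a defined DNA repair defect were exposed to test compounds, and growth was compared with vehicle-treated controls to give percent inhibition.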
# [2] = NCI Yeast Anticancer Drug Screen. Data for the mec2-1 strain (AID 157); conditions: S. cerevisiae mec2-1 strain, at 50.0 µM, active compounds read high
# How it was run: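 Using mec2-1 yeast: add compound, measure growth, express inhibition versus vehicle-treated cultures.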
# [3] = NCI Yeast Anticancer Drug Screen. Data for the sgs1 mgt1 strain (AID 161);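 also: 0% = growth of cultures given vehicle only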; conditions: S. cerevisiae sgs1 mgt1 strain, at 50.0 µM, active compounds read high
# How it was run: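 Compounds are added to genetically altered yeast, and growth is compared with cultures given vehicle alone to give percent inhibition.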
# [4] = NCI Yeast Anticancer Drug Screen. Data for the cln2 rad14 strain (AID 165);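 also: 0% = growth equal to vehicle treated cultures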; conditions: S. cerevisiae cln2 rad14 strain, at 50.0 µM, active compounds read high
# How it was run: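 Yeast strain cln2 rad14, bearing defects in cell cycle control and DNA repair, serves as the test system; values reflect growth inhibition compared with vehicle.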
# [5] = NCI Yeast Anticancer Drug Screen. Data for the bub3 strain (AID 167); conditions: S. cerevisiae bub3 mutant strain, at 50.0 µM, active compounds read high
# How it was run: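 Compounds were applied to a genetically altered yeast strain carrying a cell-cycle control defect. Growth inhibition was scored against vehicle-treated controls.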
# [6] = NCI Yeast Anticancer Drug Screen. Data for the mlh1 rad18 strain (AID 175); conditions: S. cerevisiae mlh1 rad18 strain growth inhibition; at 50.0 µM; active compounds read high
# How it was run: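 Steps: expose repair-defective yeast to compound; measure growth; express inhibition against vehicle-treated controls.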
SMILES,growth inhibition [1],growth inhibition [2],growth inhibition [3],growth inhibition [4],growth inhibition [5],growth inhibition [6]
N=C(N)SCc1cccc(Cl)c1,-20%,-14%,-4.55%,-82.1%,-9.45%,-22.6%
CCN(CC)c1cc(-c2ccccc2)oc(=O)c1Cl,25.8%,-10.3%,13.6%,9.4%,16.5%,20.6%
CCOC(=O)C(/C=C/C(C)C)(CC)C(=O)OCC,-8.75%,11.2%,8.2%,44.8%,-6.95%,24.4%
OC1CC2CCCC2CC1O (stereo not given),-9.45%,-29.7%,-6.95%,6.35%,-9.65%,-0.75%
S=C(NCCS)Nc1ccccc1,-0.6%,-11.4%,-2.15%,-46.6%,41.8%,13.3%
CCCCCCCCCCCCCCCCS(=O)(=O)N/N=C/c1ccc(N(C)C)cc1,26.1%,13.3%,17.1%,12.3%,1.95%,13.7%
CN=C1c2ccccc2C(=O)c2c1c(O)n(C)c2O,3.05%,-8.45%,0.9%,1.4%,-2.75%,-1%
O=CC(NC(=O)C(O)C(O)C(O)C(O)CO)C(O)C(O)C(O)CO (stereo not given),-13.2%,6.8%,-1.45%,-40%,-0.95%,1.15%
CN(C)/C=C/c1nnnn1-c1ccc(I)cc1,4.5%,12.9%,24.8%,7.45%,28.8%,34.6%
CCOC=C(C(=O)OCC)C(=O)OCC,22.1%,-7.45%,-6.5%,-1%,-10.6%,15.6%
CCCCOC(=O)OCCOCCOC(=O)OC(C)C(=O)OCCCC (stereo not given),-16.9%,-22.4%,-10.2%,-21.3%,1.7%,10.8%
O=C1OC2C(I)C3C(C4CCCCC4)C1C23 (stereo not given),8.3%,-3.85%,31.8%,17%,65.8%,7.7%
O=C1C=CC2C=CC1C=C2,-1.55%,14.8%,23.2%,1.15%,-7.7%,11.7%
CS(=O)(=O)NCCBr,-10.4%,-3.5%,5.9%,-22.4%,-32%,-10.9%
COC(=O)c1csnn1,1.2%,10.8%,12.7%,8.5%,4.3%,10.2%
CC(C)(C)c1cc(C(C)(C)C)c(P(C(O[Si](C)(C)C)=C(c2ccccc2)c2ccccc2)C(O[Si](C)(C)C)=C(c2ccccc2)c2ccccc2)c(C(C)(C)C)c1,-14.7%,-8.45%,-3.7%,5.2%,-5%,15.2%
NCCCCCCCCCCCCN,-6.15%,-11.8%,-0.3%,-37.2%,-13.5%,19%
CNc1ccc(C(=O)O)cc1C(F)(F)F,-0.35%,-1.45%,-6%,0.65%,-32.6%,8.85%
O=C(CC(C(=O)c1cccs1)c1ccsc1)c1cccs1 (stereo not given),-23.8%,-22.6%,0.85%,21%,25.8%,-38.7%
COc1cc(C2c3cc4c(cc3OC(C)(N3CCCC3)C2C)OCO4)cc(OC)c1OC (stereo not given),-25.4%,6.95%,-9.8%,14.2%,-2.55%,0.25%

SMILES,growth inhibition [1],growth inhibition [2],growth inhibition [3],growth inhibition [4],growth inhibition [5],growth inhibition [6]
C[C@@H]1CC[C@@H](C)[C@](C)(CCc2ccoc2)C/C=C\C=C/1C(=O)O,85.2% (active),85.8% (active),73.8% (active),84.7% (active),68.8%,78.2% (active)
CCc1c([N+](=O)[O-])c2cc([N+](=O)[O-])ccc2n1C,3.35%,8.85%,-7.65%,-1.65%,2.8%,8.75%
Cc1ccc(C(=O)NC(N)=O)cc1,12.4%,-6.25%,-17.8%,-51.4%,-13.1%,-18.6%
CCCCOC(=O)/C=C\C(=O)NC(=O)NC(C)(C)C,-7.55%,1.2%,-4.3%,-33.1%,5.05%,3.15%
O=C(OCC1OCOC(COC(=O)c2ccccc2)C(OC(=O)c2ccccc2)C1OC(=O)c1ccccc1)c1ccccc1 (stereo not given),9.85%,8.35%,-4.6%,-13.8%,-0.65%,19.6%
O=C(c1ccccc1)c1cc(Cl)ccc1NCn1nnc2ccccc21,-47.9%,-22.1%,-40.8%,-21.8%,-49.5%,-30.1%
COc1c(C)c(OCC=C(C)C)cc(CO)c1CO,11.8%,-3.2%,-13.9%,-8.15%,-0.95%,-84.5%
Cc1ccc(NC(=O)CC2SC(=Nc3cccc(Cl)c3C)NC2=O)cc1 (stereo not given),30.9%,27.9%,41.5%,28.7%,26.1%,11%
CC(=O)NNC(=S)N/C=C(\C#N)S(=O)(=O)c1ccc(C)cc1,-44.5%,-26.4%,-35.5%,-61.3%,-25.8%,-37.6%
COc1cc(C)cc(OC)c1/C=C/C(=O)O,8.4%,11.1%,-8.6%,-13.6%,1.75%,2.25%
CC(C)C(C)(C(N)=O)C(C)C,14.3%,17.4%,10.2%,17.9%,-1.25%,-1.4%
CCC1=NC(C(F)(F)F)(C(F)(F)F)N=C(N2CCOCC2)O1,23.8%,6.15%,9.2%,14.4%,22.4%,2.2%
CCC(C)C(=O)OCC1(c2ccc(C)cc2OC(=O)C(C)C)CO1 (stereo not given),15.7%,-2.45%,19.2%,-1%,-6%,12.2%
O=C(OCC1OC(OCc2ccccc2)C(OC(=O)c2ccccc2)C1OC(=O)c1ccccc1)c1ccccc1 (stereo not given),-10.2%,-6.1%,-2.4%,-3%,-13.5%,-24.1%
COc1ccc(-c2cc(=O)c3cccc(CC(=O)O)c3o2)cc1OC,99.2% (active),99.2% (active),97.5% (active),98.8% (active),99.3% (active),99.2% (active)
CCN(CC)C(=O)C(C(=O)OC)c1ccccc1 (stereo not given),-4.6%,-9.75%,7.8%,-27.6%,10%,7.1%
CC(C)(C)[C@@H]1NC(=O)CN1C(=O)OCc1ccccc1,-22.1%,-35.2%,-51.9%,-17.1%,26.9%,-11.1%
[Zn+2].c1ccc(-c2c3nc(c(-c4ccccc4)c4[n-]c(c(-c5ccccc5)c5nc(c(-c6ccccc6)c6[n-]c2c2ccccc62)-c2ccccc2-5)c2ccccc42)-c2ccccc2-3)cc1,-37.5%,-36.4%,-32.6%,-6.55%,-23.9%,-36.8%
Cc1ccc(C(C)C)cc1OC(=O)NC1CCCCC1,-4%,9.3%,9.9%,-13.2%,-23.4%,-0.6%
O=C(c1nc2ccc([N+](=O)[O-])cc2[nH]c1=O)C(O)c1ccc2c(c1)OCO2 (stereo not given),32.4%,-9.25%,-11.1%,11.1%,-1.25%,0.35%
